Test results from PubChem BioAssay AID463173 (ICCB-Longwood Screening Facility, Harvard Medical School, 2010).
Hit rate of the full screen: of about 52,000 compounds, about 4,300 (8.3%) were called active. The list comes from a sample in which actives are over-represented; it also holds similar structures and randomly drawn compounds. Values without a mark were called inactive. Cut-off read from the data, not from the text of the source: active = survival mostly below about 52% (no sharp cut-off); inactive = mostly above about 56%.

tested on: DeltatarO mutant; assay: growth inhibition of S. aureus wild type versus tarO mutant, primary screen, teichoic acid synthesis inhibitors, RN4220, OD600 (AID 463173); details: OD600, 18 h, hits give low values, screened at 18.75 µg/mL (by protocol)

Compound | survival
O=C(Nc1cc2c(cc1C(=O)c1ccccc1Br)OCCO2)c1ccccc1 | 68%
Cc1cc(-c2ccc(C)c(S(=O)(=O)NCCc3ccc(S(N)(=O)=O)cc3)c2)on1 | 92%
COc1ccccc1C(=O)Nc1ccc(S(=O)(=O)Nc2nc(C)cc(C)n2)cc1 | 61%
O=C(CSc1ncc2c(n1)-c1ccccc1N(Cc1ccc(F)cc1)S2(=O)=O)NCc1ccccc1 | 87%
CCc1cccc(C)c1NC(=O)CN1C(=O)c2c(c3ccccc3n2C)C1c1ccc(OC)cc1 (stereo not given) | 83%
Cc1cc(NC(=O)c2oc3c(c2C)-c2[nH]ncc2CC3)ccc1Br | 3% (active)
Cc1occc1C(=O)NN=C1c2ccccc2-c2ccccc21 | 69%
Cc1nn(-c2ccc(F)cc2)c(-n2cccc2)c1C(=O)NCCCN1CCN(c2cccc(Cl)c2)CC1 | 94%
COc1ccccc1CN(Cc1ccco1)c1cnc(S(C)(=O)=O)nc1C(=O)Nc1ccccc1Cl | 46% (active)
Cc1cccc(-n2cc(-c3ccccc3)c3c(NC4CCCC4)ncnc32)c1 | 98%
COc1ccc(CNC(=O)CN(c2ccc(C)cc2)S(=O)(=O)c2c(C)n[nH]c2C)cc1 | 85%
COc1ccccc1NC(=O)C1=C(C)Nc2nc(SC)nn2C1c1ccccc1Cl (stereo not given) | 87%
O=C(Nc1cccc(C(F)(F)F)c1)Nc1nnc(N2CCCCC2)s1 | 82%
COc1cc(S(=O)(=O)N2CCCCC2C)c(OC)cc1Cl (stereo not given) | 114%
CCCc1noc2c1C1=NNC(=O)C1C(C)(C)C2 (stereo not given) | 76%
COc1ccc(OCC(=O)N(Cc2cccc(OC)c2)C2CCS(=O)(=O)C2)cc1 (stereo not given) | 79%
COc1cccc2c1Oc1ncccc1N(c1ccc(C(=O)NCc3ccccc3C)s1)C2 | 84%
CC(=O)c1c(C)oc2c1cc(NS(=O)(=O)c1ccc(Cl)c(C)c1)c1ccccc12 | 70%
CC(=O)Nc1cccc(-c2nnc(SCC(=O)c3ccc([N+](=O)[O-])cc3)o2)c1 | 130%
Cc1ccc2c(c1)C(c1ccccc1)N(C(=O)COc1ccc(Cl)cc1Cl)CC(=O)N2 (stereo not given) | 49% (active)
CC(=O)c1ccc(NC(=O)Cn2c(=O)c3cccn3c3ccccc32)cc1 | 42% (active)
CCc1cccc(NC(c2ccccc2)c2nnc(-c3ccccc3F)o2)c1 (stereo not given) | 11% (active)
COC(=O)CSc1nnc(COc2cccc3ccccc23)o1 | 46% (active)

Compound | survival
COc1ccc2c(c1)cc1c(=O)n(CC(=O)NC3CCCCC3)nc(C)n12 | 70%
O=C(NC1CC1)c1ccc(Cn2c(SCc3ccc(F)cc3)nc3cccnc32)cc1 | 78%
COc1cccc(OCc2nc3ccccc3n2Cc2ccccc2)c1 | 62%
Cc1cc(C)cc(OC(=O)c2cc(-c3ccc4c(c3)OCCO4)on2)c1 | -2% (active)
Cc1c(F)cccc1NC(=O)C1CCCN1S(=O)(=O)c1ccc(F)cc1 (stereo not given) | 72%
CCOc1ccc(N(CC(=O)Nc2cc(C)ccc2C)S(=O)(=O)c2c(C)[nH]c(=O)[nH]c2=O)cc1 | 69%
CSc1ccc(CCNC(=O)c2ccc(-c3nc(COc4ccccc4)c(C)o3)cc2)cc1 | 91%
CCOc1ccc(S(=O)(=O)Nc2ccc3c(c2)c(C(C)=O)c(C)n3S(=O)(=O)c2ccc(OCC)cc2)cc1 | 67%
CCOC(=O)c1ccc(CN(Cc2ccc(F)cc2)S(=O)(=O)c2ccc(F)c(C(=O)Nc3ccc(Cl)cc3F)c2)cc1 | 79%
O=C(CSCn1nnc2c(=O)[nH]c(Cc3ccc(F)cc3)nc21)Nc1ccccc1 | 52%
Cn1c(=O)c2c(-c3ccccc3)n3c(c2n(C)c1=O)C(c1ccco1)Nc1ccccc1-3 (stereo not given) | 77%
COc1cccc(N2CCN(C(=O)C3CCC(CNS(=O)(=O)c4ccc(Br)s4)CC3)CC2)c1 (stereo not given) | 78%
COc1cccc(-c2nc(SCC(=O)NCC3CCCO3)c(-c3ccc(Cl)cc3)[nH]2)c1 (stereo not given) | 63%
COc1ccccc1CN(Cc1ccco1)c1cnc(S(C)(=O)=O)nc1C(=O)Nc1cc(C)ccc1C | 58%
Cc1ccc(CNc2cc(C)nc3nc(-c4cccc(C)c4)nn23)cc1 | 124%
Nc1nc(-c2ccco2)nn1C(=O)c1ccc(Cl)cc1Cl | 91%
CCc1cccc2c(-c3ccccc3)nc(SCC(=O)Nc3ccccc3OC)nc12 | 109%
COc1ccccc1OC(C)C(=O)Nc1c(C(=O)c2ccc(Cl)cc2)oc2ccccc12 (stereo not given) | 81%
Cc1cccc(OCc2nnc(SC(C)C(=O)O)n2Cc2ccccc2)c1 (stereo not given) | 103%
Cc1ccc(-n2ncc3c(NCCc4ccccc4)ncnc32)cc1Cl | 65%
COc1ccc(C(=O)Oc2c(Sc3ccc(C)cc3)c(C)nn2C(C)(C)C)c(OC)c1 | 49%
Cc1c(Cl)cccc1NC(=O)CC(c1ccc(F)cc1)N1Cc2ccccc2C1=O (stereo not given) | 37% (active)
Cc1nnc(NC(=O)C(C)N2CCCC2)s1 (stereo not given) | 97%

Compound | survival
COc1ccc(N(Cc2cc3ccccc3[nH]c2=O)C(=O)c2cccc(Cl)c2)cc1 | 87%
Cc1c(CCNC(=O)c2ccc(Br)o2)sc2nc(-c3ccc(Cl)cc3)nn12 | 75%
Cc1ccc(CN(C(=O)COc2ccccc2[N+](=O)[O-])c2ccccn2)cc1 | 46%
CCCc1nc2sc3c(c2c(=O)n1N)CCCC3 | 97%
COCCCNC(=O)c1ccc(Cn2c(=O)c3cccn3c3cccnc32)cc1 | 70%
COc1ccc(NC(=O)Nc2nnc(C)s2)cc1 | 91%
CC(C)Cc1nn2c(=O)cc(COC(=O)c3ccccc3NC(=O)C3CCCCC3)nc2s1 | 81%
Cc1ccc(NC(=O)c2nc(S(C)(=O)=O)ncc2N(Cc2ccco2)Cc2ccco2)cc1C | 50%
COCc1nc2ccccc2n1Cc1cccc(C)c1 | 79%
CCc1ccc(C2C(C(=O)Nc3ccccc3OC)=C(C)Nc3nc(SCc4ccccc4)nn32)cc1 (stereo not given) | 76%
O=c1oc2ccccc2cc1-c1cn2cc(Cc3ccccc3F)sc2n1 | 49% (active)
CCOC(=O)c1ccccc1NC(=O)c1sc2nc3n(c(=O)c2c1C)CCCC3 | 103%
O=C(Cc1ccccc1)Nc1cc(-c2nc3cc(Cl)ccc3o2)ccc1Cl | 68%
Cc1cccc(NC(=O)c2c(NC(=O)C(F)(F)F)sc3c2CCCCC3)c1 | -3% (active)
CCS(=O)(=O)c1ncc(N(Cc2ccco2)Cc2ccccc2F)c(C(=O)Nc2cccc(Cl)c2)n1 | 60%
CCc1ccc(C(=O)c2cn(Cc3ccccc3)c3cc(OC)c(OC)cc3c2=O)cc1 | 58%
CCc1ccccc1NC(=O)Cn1c(=O)n(CCCS(=O)(=O)C2CCCCC2)c(=O)c2ccccc21 | 86%
COc1ccc(Cl)cc1NC(=O)Cn1ncc2c3ccccc3n(C)c2c1=O | 135%
O=c1c2ccccc2n(Cc2cccc(Cl)c2)c(=O)n1Cc1ccccc1 | 124%
COc1ccc(CCNC(=O)CCCn2c(=O)c3ccccc3n(Cc3ccccc3C#N)c2=O)cc1OC | 87% (active)
CCc1ccc(C(c2ccccc2)c2c(C)[nH]c3ccccc23)s1 (stereo not given) | 25% (active)
CCN(c1ccc(C)cc1C)S(=O)(=O)c1nnc(NC(=O)c2ccc(F)cc2)s1 | 14% (active)
COc1ccc(S(=O)(=O)c2nnn(-c3cccc(Cl)c3)c2N)cc1 | 56%

Compound | survival
Cc1oc2ncnc(N3CCCCC3)c2c1C(=O)N1CCN(c2ccc(Cl)cc2)CC1 | 60%
CCOc1ccc(OCC)c(Nc2nc3ccc(Cl)cc3n3cnnc23)c1 | 65%
CC(=O)c1ccc(NS(=O)(=O)c2ccc3[nH]c4c(c3c2)CCCCCC4)cc1 | 84%
Cc1ccc(Nc2nc(N)nc(CSc3nccn3C)n2)cc1 | 93%
Cc1ccc2c(c1)c1c(c(=O)n(Cc3ccccc3)c(=O)n1CC(=O)Nc1ccccc1C)n2C | 99%
CCOC(=O)c1cnc2c(ccc3ccccc32)c1Nc1cccc(OC)c1 | 29% (active)
CCN(C(=O)c1ccc2c(c1)N(Cc1cccc(Cl)c1)C(=O)c1ccccc1S2=O)c1ccccc1 (stereo not given) | 32% (active)
O=C(CN1C(=O)COc2ccc(S(=O)(=O)N3CCCC3)cc21)N1CCN(c2ccc(F)cc2)CC1 | 80%
CCCc1cc(N2CCN(c3cccc(C)c3C)CC2)n2cnnc2n1 | 52%
Cc1ccc(-c2nc(S(=O)(=O)c3ccccc3)c(SCC(=O)NC3CCCCC3)o2)cc1 | 43% (active)
CC(C)(C)c1ccc(OCCOCCn2c(-c3ccc(Cl)cc3)nc3ccccc3c2=O)cc1 | 115%
CN1CCN(C(CNC(=O)C(=O)Nc2ccccc2C#N)c2ccc3c(c2)OCO3)CC1 (stereo not given) | 73%
Cc1ccccc1Cn1nnc2c(=O)[nH]c(C3CCCN(C(=O)c4ccc(F)cc4)C3)nc21 (stereo not given) | 114%
O=C(Nc1cccc(C(F)(F)F)c1)c1cc2nc(-c3ccccc3)cc(C(F)(F)F)n2n1 | 60%
Cc1ccc(-c2nc(S(=O)(=O)c3ccc(F)cc3)c(N3CCN(c4ccccc4)CC3)o2)cc1 | 72%
CCCNC(=O)C1CCN(C(=O)N2CC(C)Oc3ccccc32)CC1 (stereo not given) | 65%
COc1ccccc1CNC(=O)CSc1ncc2c(n1)-c1ccc(Cl)cc1N(Cc1ccccc1)S2(=O)=O | 32% (active)
CCN1c2ccccc2-c2nc(SCC(=O)Nc3cc(C)c(Cl)cc3OC)ncc2S1(=O)=O | 91%
Cc1ccc2c(c1)sc1nc(=O)n(-c3ccc(Cl)cc3)c(=O)n12 | 59%
Cc1cc(C)cc(NC(=O)CSc2nccn2C2CCCC2)c1 | 94%
Cc1cc(OCC(=O)Nc2ccc(C(=O)OC3CCCCC3)cc2)cc(C)c1Cl | 50%
